High-throughput results deposited in PubChem by several laboratories.
This is a sample that favours compounds with a hit; in the whole collection about 2.8% have one here.
HSV augment – enhancers of HSV replication in host cells, fold increase, host cell viability; HSV replication augmentation in cells; maximum fold increase; 220,000 tested, 0.005% active; in the data active means maximum fold increase above about 1.5; tested in PC3 cells
EP2 modulator – EP2 receptor modulators, cAMP readout, primary screen, cell-based, HTRF cAMP, PGE2 stimulation; EP2-expressing cells, cAMP HTRF FRET, PGE2 co-stimulation; induction, % at 25 µM; 260,000 tested, 0.83% active; AID 940, 2007;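 active means compounds whose cAMP rise, as percent of the full-agonist control response, exceeds 60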;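 further: rat C6 glioma line stably carrying human EP2 under a CMV promoter; the protocol text gives 20 µM as final concentration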
p47phox inh – p47phox/p22phox peptide binding inhibitors, primary screen, biochemical, uHTS, NADPH oxidase regulatory subunit; Neutrophil cytosol factor 1 (Homo sapiens), P14598; fluorescence polarization, 2 h; inhibition, % at 24.7 µM; 220,000 tested, 0.53% active;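 active means inhibition above about 30%, limit read from the data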
Target sequence (P14598 whole entry, looked up): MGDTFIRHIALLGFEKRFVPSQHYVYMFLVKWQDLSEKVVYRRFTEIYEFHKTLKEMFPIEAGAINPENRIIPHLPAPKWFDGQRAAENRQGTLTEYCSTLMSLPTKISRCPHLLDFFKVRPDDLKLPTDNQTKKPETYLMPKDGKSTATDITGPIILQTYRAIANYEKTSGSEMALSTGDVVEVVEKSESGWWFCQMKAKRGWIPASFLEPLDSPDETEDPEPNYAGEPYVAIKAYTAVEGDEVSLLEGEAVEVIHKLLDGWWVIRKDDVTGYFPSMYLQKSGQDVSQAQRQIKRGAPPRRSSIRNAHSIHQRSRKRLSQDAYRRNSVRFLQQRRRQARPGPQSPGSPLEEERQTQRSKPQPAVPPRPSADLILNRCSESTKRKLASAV
Wee1 degr inh – Wee1 degradation inhibitors, primary screen, cell-based, HeLa, Wee1K328M-luciferase, luminescence; Wee1-like protein kinase (Homo sapiens), P30291; HeLa Luc-Wee1K328M stability; 100% = proteasome inhibitor MG132 effect; reporter increase, % at 5 µM; 220,000 tested, 1.2% active;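 active means activation above the mean of all tested compounds plus 3 SD, set per screening run, cut at about 8.8% in these data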;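 further: cells exposed to compound for 20 h before luminescence read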
Furin inhibitor – human furin inhibitors, primary screen, biochemical, fluorescence intensity; purified furin, fluorogenic substrate cleavage; P09958; 220,000 tested, 0.061% active; inhibition, % at 20 µM or 30 µM; in the data active means inhibition above about 25%
EP2 antag – human EP2 receptor antagonists, primary screen, TR-FRET cAMP, C6 glioma cells | Prostaglandin E2 receptor EP2 subtype (Homo sapiens), P43116 | C6 glioma cells expressing human EP2; cells stimulated with saturating PGE2 | inhibition, % at 25 µM | 260,000 tested, 0.52% active | AID 1422, 2008;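 active means percent inhibition above 40 after rounding to a whole number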;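 further: rat C6 glioma host cells with rolipram phosphodiesterase inhibitor present; the protocol text gives 20 µM as final concentration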
EP2 confirm – cAMP induction in EP2, EP4, beta2-AR and parental cells, confirmation, counter-screen for EP2 modulator project, cell-based, five parallel assays, C6 glioma, HEK293; shares compounds with EP2 modulator; cAMP HTRF induction; plus low (about EC15) PGE2 agonist; calls only at 20 µM (by protocol); 1,300 tested, 47% active; AID 1080, 2008;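 active means cAMP induction above 50% in the main assay while under 30% in all four parallel counter assays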;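 further: rat C6 glioma cells stably expressing human EP2 receptor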
Large screens that a line does not name were inactive (follow-up assays come after a bar, where shown); ! = not active in a repeat.

O=C(/C(=C/O)N=Nc1ccccc1Cl)c1ccccc1	EP2 modulator 69 | EP2 confirm active
CC(C)NC(=O)CSc1nc(-c2cccs2)cc(C(F)(F)F)n1	none (no result: HSV augment, p47phox inh, Wee1 degr inh, Furin inhibitor)
COc1ccccc1NC(=O)CN1C(=O)C(C)(C)Oc2ccc(C(=O)NC3CCCC3)cc21	none (no result: HSV augment, p47phox inh, Wee1 degr inh, Furin inhibitor)
Cc1oc(-c2ccc(F)cc2)nc1C(=O)NC(c1ccccc1)c1cccnc1 (centres undefined)	none (no result: HSV augment, p47phox inh, Wee1 degr inh, Furin inhibitor)
Cc1nnc(SCC(=O)Nc2cc(-c3cc(C)c(C)cc3C)nn2-c2ccccc2)s1	none
COc1ccc(OCC(=O)NC(=S)Nc2ccc3c4c(cccc24)CC3)cc1	EP2 modulator 68.2 | EP2 confirm inactive
O=C(CN1CCN(c2ccccc2)CC1)c1ccc2c(c1)OCCO2	none (no result: HSV augment, p47phox inh, Wee1 degr inh, Furin inhibitor)
Cc1ccc(-c2cc3nn(-c4ccccc4)c(N)c3c(=O)o2)cc1	EP2 modulator 66.2 | EP2 confirm inactive
COc1ccc2c(-c3ccccc3)cc(N3CCOCC3)nc2c1	EP2 modulator 77.3 | EP2 confirm active
COc1cc2ccccc2cc1C(=O)NC(=S)Nc1cccc(C(=O)O)c1	EP2 modulator 95 | EP2 confirm active
COc1ccc(CCN(C)C(=O)C2CCN(Cc3ccc(Cl)cc3)CC2)cc1OC	none (no result: HSV augment, p47phox inh, Wee1 degr inh, Furin inhibitor)
Cc1ccc(C2CC2c2n[nH]c(=S)n2-c2ccc(C)cc2)cc1 (centres undefined)	none | EP2 confirm inactive
CC(=O)Nc1sc2c(c1C(c1cccs1)N1CCOCC1)CCCC2 (centres undefined)	none | EP2 confirm inactive
COc1ccc(-c2cc(C(F)(F)F)n3nc(C(=O)N(C)Cc4ccccc4)cc3n2)cc1OC	none | EP2 confirm inactive
CCOc1ccc(NC(=O)CSc2nnc(-c3ccco3)n2CC)cc1	none (no result: HSV augment, p47phox inh, Wee1 degr inh, Furin inhibitor)
CCC(=O)Nc1cc(C(=O)O)ccc1S(=O)(=O)c1ccc(C)cc1	none
CCn1c2ccccc2c2cc([N+](=O)[O-])ccc21	EP2 modulator 76.7 | EP2 confirm active
Clc1ccc(/C=N/Nc2ncnc3ccccc23)cc1Cl	none (no result: HSV augment, EP2 antag)
COC(=O)C1CCN(CC(=O)Nc2ccccc2Sc2ccccc2)CC1	none
Cc1sc2nc(C(C)C)n(C3CCN(C(=O)C(C)C)CC3)c(=O)c2c1C	none (no result: HSV augment, p47phox inh, Wee1 degr inh, Furin inhibitor)
CC1CCCN(C(=S)Nc2ccccc2)C1 (centres undefined)	none (no result: HSV augment, p47phox inh, Wee1 degr inh, Furin inhibitor)
CCOC(=O)c1c(-c2ccc(-c3ccccc3)cc2)csc1NC(=O)CCN1CCOCC1	EP2 modulator 73.2 | EP2 confirm active
O=C(c1ccco1)N1CCC[C@H]1Cn1nc(-c2cccs2)ccc1=O	none (no result: HSV augment, p47phox inh, Wee1 degr inh, Furin inhibitor, EP2 antag)
COc1ccc(NC(=O)CSc2nnc(COc3cccc(C)c3)n2C)cc1	none (no result: HSV augment, p47phox inh, Wee1 degr inh, Furin inhibitor)
CCc1ccc2[nH]c(=O)c(CN(Cc3nnnn3C3CCCC3)C3CCCCC3)cc2c1	EP2 modulator 74! | EP2 confirm active
O=C1C2C3c4ccccc4C(c4ccccc43)C2c2nc3ccccc3n21 (centres undefined)	EP2 modulator 74 | EP2 confirm active
COc1ccc2ccc(=O)oc2c1CC=C(C)C	EP2 modulator 66.8! | EP2 confirm active
C=CCc1cc(C=O)cc(OCC)c1OCc1ccc(Cl)cc1	EP2 modulator 86.8 | EP2 confirm active
CCOC(=O)c1ccccc1NC1c2ccccc2C(=O)N1c1cc(C)ccn1 (centres undefined)	EP2 modulator 69.3 | EP2 confirm active
CCc1ccc2nc(-c3ccc(F)cc3)nc(SCC(=O)NC3CC3)c2c1	none (no result: HSV augment, p47phox inh, Wee1 degr inh, Furin inhibitor)
O=c1n(Cc2ccccc2F)c2ccccc2n1Cc1ccccc1F	EP2 modulator 77.5 | EP2 confirm active
Cc1ccc(-c2nnc(SCC(=O)N3CCCC(C)C3)o2)cc1 (centres undefined)	none (no result: HSV augment, p47phox inh, Wee1 degr inh, Furin inhibitor)
CCOC(=O)c1c(C)[nH]c(C)c1C(=O)COC(=O)c1ccc(OC)c(OC)c1	none
O=C(NCc1ccc2c(c1)OCO2)[C@@H]1C=CCN1C(=O)NCc1ccccc1	none (no result: HSV augment, p47phox inh, Wee1 degr inh, Furin inhibitor, EP2 antag)
